Test results published in the supplement of paper PMC7726561.
The full ranking holds about 1,100 sequences; the median of “thermal melting temperature (Tm) of peptide-HLA complex” is about 58, and the lowest 2% start at about 42. Only a selection was taken, and the lowest values are over-represented in it overall.

molecular target: HLA-A*02:01; assay: thermal melting temperature (Tm) of peptide-HLA complex; higher = more thermostable pHLA complex; conditions: C1R-A*02:01
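Further: lysates heated 10 min at 37–73 °C, complexes pulled down with pan-HLA I antibody, peptide signal by DIA-MS relative to 37 °C, Tm where half the complex is unfolded.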

Sequence | thermal melting temperature
NIIPYITNV | 51.4 °C
VLQGKLAEV | 53.5 °C
VLLGEVNIRL | 55.2 °C
SLHEFLVNL | 61.5 °C
GLDPQGDRSFL | 57 °C
ILSGVIRSV | 56.6 °C
VLMTQQPRPVL | 48.8 °C
SLLDPVPEV | 62.5 °C
YQLEAEFVGV | 58.7 °C
FLAELPGSLSL | 49.3 °C
KLYQEVEIASV | 61 °C
YLDEDTIYHL | 45.2 °C
ALFPGDVDRL | 54.3 °C
GLSTEGIYRV | 60.9 °C
VLLKARLVPA | 59.7 °C
KLTENLVAL | 59 °C
